Screens from PubChem.
An excerpt weighted towards active compounds, which were near 17% of everything screened.
HT1080 IDH1KD tx = qHTS for induction of synthetic lethality in tumor cells producing 2HG: qHTS for the HT-1080-IDH1KD cell line; Potency, µM (top dose mostly 46.1 µM), for the others: top-dose activity, negative = toxicity, hits mostly cytotoxic; hit rate 2% among 360,000; HT-1080 IDH1 knockdown viability, ATP luminescence, 48 h; AID 686971, 2013;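 note: 0% = DMSO wells and -100% = cell-free medium wells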
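CellTiter-Glo luminescence after 48 h compound exposure at 37 degrees C of IDH1-knockdown HT-1080 cells in 5% FBS RPMI. %Activity scaled between DMSO wells and cell-free media wells, with curves fitted and assigned curve classes.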
HepG2 viability = qHTS for Inhibitors of TGF-b: Cytotox Counterscreen; HepG2 CAGA-GFP viability, ATP luminescence, 18 h; hit rate 0.76% among 410,000; Potency, µM (highest dose often 46.1 µM), without a hit: at the top dose activity change, negative = cytotoxicity, actives largely listed as cytotoxic
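HepG2 CAGA-GFP cells (1000/well, DMEM with 1% FBS) received compound, then TGF-beta at 500 pg/mL final, and were incubated 18 hours at 37 degrees C. Viability was read by CellTiter-Glo luminescence. Media-only wells were set as complete cell-killing and DMSO as no toxicity.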
TDP1 cell CPT = qHTS for Inhibitors of human tyrosyl-DNA phosphodiesterase 1 (TDP1): qHTS in cells in presence of CPT; hit rate 12% among 420,000; chicken DT40 Tdp1-/-;hTDP1 cells + 20 nM CPT, ATP luminescence, 48 h; Potency, µM (doses to about 46.2 µM), inactives show top-dose activity change, negative = growth inhibition, actives largely listed as inhibitors; note: % is set by controls: 0 for no effect and ±100 for the full control effect; nearly all actives have a fitted effect of over 55% in size
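Chicken DT40 Tdp1-/- cells complemented with human TDP1, 400 cells/well, exposed to compounds plus 20 nM camptothecin for at least 48 h at 37 C; viability read as ATP content by CellTiter-Glo luminescence.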
HT1080-NT tox = qHTS for induction of synthetic lethality in tumor cells producing 2HG: qHTS for the HT-1080-NT fibrosarcoma cell line. hit rate 1.6% among 360,000. HT-1080-NT fibrosarcoma viability, CellTiter-Glo ATP luminescence, 48 h. Potency, µM (top dose mostly 46.1 µM), inactives show at the highest dose activity, negative = less viability, hits mostly cytotoxic;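 note: NT is the 2HG producing partner of a matched IDH1 knockdown line; 0% = DMSO-treated cells and -100% = media-only wells without cells; nearly all actives have a fitted effect of over 55% in size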
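Fibrosarcoma NT cells, 750 per well in 5% FBS RPMI, were exposed to compound for 48 hours. Viability: CellTiter-Glo luminescence.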
DT40 TDP1 no CPT = qHTS for Inhibitors of human tyrosyl-DNA phosphodiesterase 1 (TDP1): qHTS in cells in absence of CPT | DT40 Tdp1-/- hTDP1 cells, no CPT, ATP luminescence, 48 h | Potency, µM (titrated, usually from 46.2 µM), without a hit: at the top dose activity change, negative = growth inhibition, usual class: inhibitors | hit rate 15% among 420,000 | AID 686978, 2013; note: % is set by controls: 0 for no effect and ±100 for the full control effect; nearly all actives have a fitted effect of over 55% in size
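Chicken DT40 Tdp1-/- cells stably complemented with human TDP1 were seeded at 400 cells/well with DMSO in place of 20 nM camptothecin. After compound pinning, cells grew at least 48 hr at 37 °C; viability read by CellTiter-Glo luminescence.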
TGFb SMAD3 inh = qHTS for Inhibitors of TGF-b; HepG2 CAGA-GFP TGF-b/SMAD3 reporter, GFP fluorescence, 18 h; TGF-beta stimulated, 500 pg/mL final; Potency, µM (highest dose often 46.1 µM), for the others: at the top dose activity, negative = inhibition, usual class: inhibitors; hit rate 1.2% among 410,000; note: % is set by controls: 0 for no effect and ±100 for the full control effect; nearly all actives have a fitted effect of over 65% in size
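GFP signal (ex488/em500-530) from TGF-beta-stimulated HEPG2 CAGA-GFP cells, 500 pg/mL final, 18 h at 37 degrees C in DMEM plus 1% FBS, normalized to unstimulated and DMSO-stimulated controls.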
Active calls of the source: *; ? = inconclusive; · = not tested or not shown. Calls come from the whole dose curve; as a rule, active = well fitted curve in the direction sought with a large enough effect; inconclusive = small, poorly fitted or top-dose-only effect, or another doubt; inactive = no such curve, though single readings can be large; an effect the other way counts as inactive or inconclusive. Potency is the fitted concentration of half-maximal effect.

SMILES	HT1080 IDH1KD tx	HepG2 viability	TDP1 cell CPT	HT1080-NT tox	DT40 TDP1 no CPT	TGFb SMAD3 inh
COc1ccc(-c2cc(C(=O)N3CCN(c4ccccc4)CC3)c3ccccc3n2)cc1OC	-15.8%	-18.6%	?	-14.4%	16.4µM*	-6.3%
Cn1cc(S(=O)(=O)N2CCCCCC2)cc1C(=O)N1CCN(c2cccc(C(F)(F)F)c2)CC1	·	-4.1%	16.4µM*	·	23.1µM*	?
CCOC(=O)C1CCCN(C(=O)c2cc3c(Cl)nc4ccccc4c3s2)C1 (configuration not stated)	·	-39.1%	?	·	18.4µM*	-24.2%
O=c1c(-c2ccc(Cl)cc2)nc2cnc(N3CCNCC3)nc2n1Cc1cccs1	·	·	6.51µM*	·	20.6µM*	·
CN(C)c1ccc(/C=C/c2cc(N(C)C)nc3ccccc23)cc1	·	-32.6%	1µM*	·	0.891µM*	?
Cc1ccc(CN(C(=O)COc2ccc(C(C)C)cc2)C2CCS(=O)(=O)C2)o1 (configuration not stated)	·	-38.2%	14.6µM*	·	18.4µM*	-19.0%
COc1ccc(-c2nn(-c3ccccc3)cc2/C=N/N2C(=O)CSC2=S)cc1	1.7%	-46.4%	18.4µM*	25.5%	16.4µM*	1.1%
CCOc1ccc(-c2c(C)nn3c(C)c(C(=O)NC(C)c4ccccc4)cnc23)cc1OCC (configuration not stated)	·	-17.4%	20.6µM*	·	16.4µM*	-10.0%
Cc1onc(-c2ccccc2Cl)c1C(=O)O/N=C(\N)c1ccc([N+](=O)[O-])o1	-15.1%	-118.2%	18.4µM*	?	23.1µM*	?
CCOc1ccc(CCn2c3c(c(=O)[nH]c2=O)C(NC(=O)c2ccccc2)(C(F)(F)F)C(=O)N3)cc1OCC (configuration not stated)	·	-4.2%	-5.7%	·	0.7%	?
COC(=O)C1(Cc2cc(-c3cccnc3)no2)CCN(C(=O)OC(C)(C)C)CC1	10.1%	2.4%	?	2.7%	?	2.4%
CCC(C)Sc1cc(C)c(C#N)c2nc3ccccc3n12 (configuration not stated)	-21.1%	-2.0%	18.4µM*	-11.3%	16.4µM*	-10.9%
Cc1cc(OCC(=O)OCC(=O)N2CC(C)CC(C)C2)ccc1Cl (configuration not stated)	5.7%	2.3%	-2.6%	2.1%	2.9%	-4.8%
COC(=O)c1ccccc1NC(=O)CSc1nc2ccccc2nc1Cc1ccc(F)cc1	·	2.8%	-14.7%	·	-6.5%	-24.8%
O=C(CN1C(=O)c2cccc([N+](=O)[O-])c2C1=O)NCc1ccccc1	22.3%	6.0%	12.9%	14.2%	26.0%	0.0%
CCC/C=N/NC(=O)c1cc(-c2ccccc2)nc2ccccc12	-11.6%	-1.1%	-10.1%	0.6%	?	-1.1%
COc1cc(C)c(C2NC(=O)c3ccccc3N2)cc1C (configuration not stated)	?	-31.0%	2.59µM*	5.8µM*	2.06µM*	?
CN(C)CCNC(=O)c1ccc(Cl)s1	5.3%	7.6%	-6.2%	2.8%	-0.9%	3.4%
CC(C)(C)OC(=O)N1CCN(c2ccc([N+](=O)[O-])cc2)CC1	4.3%	4.4%	-0.4%	2.4%	3.5%	-0.5%
CCC(=O)c1ccc(OCC(=O)Nc2ccccc2N2CCCCC2)cc1	-2.1%	15.2%	2.59µM*	12.3%	2.91µM*	1.9%
O=C(Nc1ccc2c(c1)OCO2)c1cc(C2CCCCN2C(=O)CCCc2ccccc2)on1 (configuration not stated)	-5.1%	-24.0%	?	-4.2%	?	3.2%
CC(=O)NC(Cc1ccc(C)cc1)C(=O)NC1CCN(S(=O)(=O)c2ccccc2)CC1 (configuration not stated)	9.1%	6.5%	-2.1%	1.1%	15.0%	2.8%
O=C(NC1CCCCC1)C(CCc1ccccc1)N1CCc2ccccc2C1 (configuration not stated)	?	-12.4%	20.6µM*	?	20.6µM*	10µM*
